According to PubChem BioAssay (NCATS):
Results filed as inconclusive are left out. Calls of active or inactive are those of the source. The call rests on the fitted dose curve.

Biological target: Cytochrome P450 1A2 (Homo sapiens) (UniProt P05177)
Assay: p450-cyp1a2 (AID 410)
Conditions: recombinant CYP1A2, luciferin-ME demethylation, luminescence; series mostly up to 57 µM
How it was run: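 O-Demethylation of luciferin 6' methyl ether by human CYP1A2 is monitored as luciferase luminescence. Substrate sits at Km (100uM); enzyme is 20nM. Values are scaled to 57 uM furafylline as maximal inhibition.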
Potency means the concentration at half of the fitted maximal effect.

Chain of Cytochrome P450 1A2 (Homo sapiens) (P05177 whole entry, looked up): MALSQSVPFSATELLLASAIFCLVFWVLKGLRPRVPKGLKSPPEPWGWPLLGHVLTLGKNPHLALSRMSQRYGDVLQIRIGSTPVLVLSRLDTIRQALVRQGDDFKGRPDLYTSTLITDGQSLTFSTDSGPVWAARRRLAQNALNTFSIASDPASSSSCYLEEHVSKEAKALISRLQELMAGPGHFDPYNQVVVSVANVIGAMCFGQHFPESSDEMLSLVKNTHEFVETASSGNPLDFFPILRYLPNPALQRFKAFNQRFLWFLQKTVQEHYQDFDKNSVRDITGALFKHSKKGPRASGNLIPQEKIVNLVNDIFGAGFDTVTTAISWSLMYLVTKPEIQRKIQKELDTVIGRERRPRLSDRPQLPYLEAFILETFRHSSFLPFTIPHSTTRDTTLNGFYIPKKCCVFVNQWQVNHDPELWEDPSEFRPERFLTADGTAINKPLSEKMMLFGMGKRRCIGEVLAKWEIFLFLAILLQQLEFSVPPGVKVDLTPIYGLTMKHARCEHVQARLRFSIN

Structure (SMILES) | Potency
Cc1cnc(CNc2cc(-c3cccnc3)ncn2)cn1 | 15.8 µM (active)
CS(=O)(=O)Nc1cccc(-c2cc(Nc3ccccc3)ncn2)c1 | 0.398 µM (active)
CCNc1ncc2nc(-c3ccc(Cl)cc3)c(=O)n(Cc3cccc(OC)c3)c2n1 | inactive
O=c1c(-c2cccc(Cl)c2)nc2cncnc2n1-c1ccccc1 | 2 µM (active)
CN(Cc1ccco1)c1ncncc1-c1ccccc1C(F)(F)F | 12.6 µM (active)
COc1ccc2[nH]cc(CCNc3ccnc(-c4c(C)noc4C)n3)c2c1 | 2 µM (active)
COc1cccc(Cn2c(=O)c(-c3cccs3)nc3cnc(OC)nc32)c1 | 3.16 µM (active)
O=c1c(-c2ccc(Cl)cc2)nc2cnc(N3CCOCC3)nc2n1Cc1ccc(F)cc1 | inactive
COCCNc1ncnc2ccc(-c3c(C)noc3C)cc12 | 3.98 µM (active)
CN(Cc1ccco1)c1nc(-c2ccoc2)nc2ccccc12 | 0.398 µM (active)
COc1cccc(Cn2c(=O)c(-c3cccs3)nc3cnc(N4CCNCC4)nc32)c1 | 15.8 µM (active)
COc1ccccc1CNc1cc(-c2ccccc2C(F)(F)F)ncn1 | 15.8 µM (active)
COc1cccc(Nc2ncc3nc(CCc4ccccc4)c(=O)n(Cc4cccs4)c3n2)c1 | 3.16 µM (active)
Cc1ccccc1-c1ccc2ncnc(NCc3cccnc3)c2c1 | 0.251 µM (active)
Cc1cnc(CNc2ncncc2-c2ccc(N(C)C)cc2)cn1 | 3.16 µM (active)
Cc1cnc(CNc2cc(-c3ccccc3Cl)ncn2)cn1 | 15.8 µM (active)
CN(C)C(=O)c1ccc(-c2cc(N(C)Cc3ccco3)ncn2)cc1 | 25.1 µM (active)
